PubChem BioAssay AID950 (NMMLSC, 2007)
In all, about 190,000 compounds went through this assay and about 120 (0.063%) were called active. This excerpt belongs to a sample that is enriched for actives. Unmarked numbers belong to inactive results. No stated cut-off is given here; in the data, active means inhibition above about 40%; inconclusive means no clear call, values can overlap the other calls; inactive means below that.

biological target: Apoptosis regulator Bcl-2 (Homo sapiens) (UniProt P10415); test: inhibitors of Bim-Bcl-2 binding, primary screen, biochemical, multiplexed, human Bcl-2 family (AID 950); details: Bead-based flow cytometry, Bim peptide-Bcl-2 binding; at 10 µM; active compounds read high;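 further: 0% = no compound wells with probe peptide and 100% = reference peptide inhibitor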
Sequence (P10415 whole entry, looked up): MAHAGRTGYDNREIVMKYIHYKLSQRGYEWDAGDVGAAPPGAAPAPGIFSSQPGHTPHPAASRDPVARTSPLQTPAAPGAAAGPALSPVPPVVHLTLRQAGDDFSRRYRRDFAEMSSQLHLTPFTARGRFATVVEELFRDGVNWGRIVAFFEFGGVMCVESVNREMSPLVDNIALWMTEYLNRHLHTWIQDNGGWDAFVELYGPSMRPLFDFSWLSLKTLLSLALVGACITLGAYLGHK

| Compound | inhibition |
| --- | --- |
| CCCCC(=O)NCc1ccc(F)cc1 | 0% |
| O=C(c1cccc(S(=O)(=O)N2CCCC2)c1)N(Cc1ccco1)C1CCS(=O)(=O)C1 (centres undefined) | -3% |
| CCOc1ccc(NC(=O)COc2ccc(C(=O)NC3CCCc4ccccc43)cc2OC)cc1 (centres undefined) | -6% |
| COCCCNCCOCCOc1ccc(Cl)cc1Br | 1% |
| COc1cc(COCC(O)CN2CCN(Cc3ccc4c(c3)OCO4)CC2)cc(OC)c1OC (centres undefined) | -1% |
| COCCC(=O)Nc1ccc2c(c1)CN(C(=O)CCOC)CC2 | -4% |
| COc1cc(OC)c(C(=O)OC(C)C(=O)Nc2cc(C(F)(F)F)ccc2Cl)cc1OC (centres undefined) | -3% |
| COCCN(C(=O)C(C)C)c1nnc(-c2ccc(C(C)(C)C)cc2)s1 | -5% |
| O=C(c1ccc(Br)o1)N(c1ccccn1)C1CCCCC1 | -16% |
| Cc1cc(C)c(C2C3=C(Nc4c2c(C)nn4-c2ccccn2)c2ccccc2C3=O)c(C)c1 (centres undefined) | -2% |
| Cc1ccc(NC(=S)NC(=O)/C=C/c2ccc(Cl)cc2)cc1 | -10% |
| COc1ccc(Br)cc1CN(C)CC(=O)Nc1cc([N+](=O)[O-])ccc1OC | -9% |
| COC(=O)c1c(NC(=O)CN2CCN(S(=O)(=O)c3ccccc3[N+](=O)[O-])CC2)sc2c1CCC(C)C2 (centres undefined) | 2% |
| O=C(C1CCCO1)N(c1ccc(F)cc1)C1C=CS(=O)(=O)C1 (centres undefined) | -2% |
| O=C(Nc1ccccc1C(=O)N1CCCCCC1)c1ccccc1Cl | -4% |
| CCOc1ccc2c(=O)c(-c3ccc4c(c3)OCCCO4)c(C)oc2c1 | -3% |
| Cc1ccc(C(NC(=O)N2CCCC2)C(Cl)(Cl)Cl)cc1F (centres undefined) | -1% |
| COc1ccc(/C(C)=N/Nc2cc(C(F)(F)F)ccc2Cl)c(OC)c1 | 2% |
| O=C(Nc1cccc(F)c1)N1C2CCC1CC(O)(c1cccnc1)C2 (centres undefined) | 0% |
| O=C(/C=C/c1ccccc1Cl)Nc1ccc(S(=O)(=O)Nc2ncccn2)cc1 | -1% |
| CCN(CC)c1ccc2c(Nc3ccccc3)c(C=O)c(=O)oc2c1 | -4% |
| CCOC(=O)C1CCN(C(=O)C2(NC(=O)Nc3cccc(F)c3)CCCCC2)CC1 | -2% |
| Cn1ncc(N2CCN(S(=O)(=O)c3ccc(Br)cc3)CC2)c(Cl)c1=O | -9% |
| CC1CN(S(=O)(=O)c2ccc(C(=O)Nc3sccc3C(N)=O)cc2)CC(C)O1 (centres undefined) | 1% |
| CSCc1cc(N(C)C)nc(SCc2ccc(Cl)cc2Cl)n1 | 76% (active) |

| Compound | inhibition |
| --- | --- |
| CCOn1c(=O)c(=O)n(O)c2ccccc21 | -1% |
| COc1ccccc1-n1ccnc1SCC(=O)NC(C)(C)C | -11% |
| Cc1ccc(NC(=O)Nc2cccc(C(F)(F)F)c2)nc1 | 0% |
| Cc1cc(Cl)c(S(=O)(=O)Nc2ccc3c(c2)OCCO3)cc1OCC(N)=O | -1% |
| COCCn1c(C)cc(C(=O)COC(=O)/C=C/c2cccc(OC)c2)c1C | -5% |
| O=C(NN1C(=O)C2C3C=CC(C3)C2C1=O)c1ccco1 (centres undefined) | -4% |
| C=CCc1ccccc1OCC(=O)N/N=C/c1ccccc1OCC | -4% |
| Cc1ccc(NC(=O)CCC(=O)N/N=C/c2ccco2)c(C)c1 | -6% |
| Fc1cccc(CSc2nnc3ccc(-c4ccncc4)nn23)c1 | 3% |
| CCOCCCn1c(NN)nc2ccccc2c1=O | -5% |
| O=c1cnnc(Nc2ccccc2)[nH]1 | -1% |
| CCc1ccc(C2N3CC4([N+](=O)[O-])CN2CC([N+](=O)[O-])(C3)C4(C)C)cc1 (centres undefined) | -9% |
| COc1cccc(NC(=O)CN(C)CC(=O)Nc2ccc3c(c2)CCC3)c1 | 0% |
| Nc1nc(SCC(=O)N2CCN(S(=O)(=O)c3ccc(Cl)cc3)CC2)n[nH]1 | -1% |
| CCOc1ccc(NC(=O)c2ccc(CSc3nnnn3C)cc2)cc1 | -9% |
| O=C(N/N=C1\CCSC1)c1cc(Cl)ccc1O | 3% |
| COc1ccc(N(CC(=O)Nc2ccc(C)cc2C)S(=O)(=O)c2ccccc2[N+](=O)[O-])c(OC)c1 | -1% |
| COc1ccc(/C=C/C(=O)OCC(=O)NCc2cccs2)cc1OC | 0% |
| CSCc1cc(N2CCOCC2)nc(SCc2ccc(Cl)cc2Cl)n1 | -12% |
| COCCOC(=O)c1c(C)oc2cc(Br)c(OCC(N)=O)cc12 | 0% |
| Cc1sc2c(c1C)c(=O)n(-c1ccccc1)c(=O)n2CC(=O)NCC1CCCO1 (centres undefined) | 1% |
| C#CCOCCOCCOCCNc1nc(N2CCN(C(=O)[C@H](C(C)C)n3cc(CCO)nn3)CC2)nc(N2CCN(C(=O)[C@H](C(C)C)n3cc(CCO)nn3)CC2)n1 | -3% |
| Cc1cc(Cl)c(S(=O)(=O)NCC2CCCO2)cc1OCC(N)=O (centres undefined) | 79% (active) |
| CCOC(=O)COc1ccc([N+](=O)[O-])cc1 | -1% |
